Several values for one entry are separate records, joined by “and”; a condition that tells them apart may be missing. Identical values can stand only once. Records with an inconclusive call do not appear. Activity calls are given as the source filed them. The call rests on the fitted dose curve. Positions of bridges follow the written chain, without caps; N, C: chain ends. Non-standard residues stand in square brackets, D forms with d. Residues, ends and D or L forms follow the SMILES beside them. *: point of attachment. Dab(CH2SO3H) = N[C@@H](CCNCS(=O)(=O)O)C(=O)O; X3 = CC[C@@H](C)CCCCC(=O)*; Dab = NCC[C@H](N)C(=O)O
experiment: qHTS assay for small molecules that induce genotoxicity in human embryonic kidney cells expressing luciferase-tagged ATAD5 - cell viability (AID 651634); details: HEK293T ATAD5-luc cells viability, CellTiter-Fluor, 15.5 h; series mostly up to 83.3 µM; activity, negative = cytotoxicity: at the top concentration; further: nearly all actives have a fitted effect of over 25% in size
From the text: National Center for Advancing Translational Sciences [NCATS]
NIH Chemical Genomics Center [NCGC]
U.S. Environmental Protection Agency [EPA]
National Institutes of Environmental Health Sciences [NIEHS]
National Toxicology Program [NTP]
U.S. Food and Drug Administration [FDA]
Enhanced Level of Genome Instability Gene 1 (ELG1; human ATAD5) protein levels increase in response to various types of DNA damage. Using a luciferase reporter-gene tagged with ElG1, a cell-based assay [developed by Kyungjae Myung, NHGRI, NIH] was used to measure the induction of ATAD5 in human embryonic kidney cells (HEK293T). So, increase in luciferase activity can be used to identify the compounds that cause genetic stress. In addition to genotoxicity, these cells were also used to test for cytotoxicity by measuring the protease activity within live cells.
Tox21 Assay Protocol Summary:
For cytotoxicity screening, 2,000 cells in 5 uL/well were dispensed into white, solid-bottom 1536-well plates using a Multidrop Combi (Thermo Scientific) dispenser. Following transfer of 23 nL compound or DMSO vehicle by a pin tool, the plates were incubated 15.5 hr at 37C and 5% CO2. 1 ul CellTiter-Fluor reagent (Promega, Madison, WI) was then added to each plate and following 30 min incubation at 37C, fluorescence intensity was quantified on a ViewLux CCD-based plate reader.
On the % scale 0 is the no-effect control and ±100 the full control effect; potency means the concentration at half of the fitted maximal effect.

SMILES | activity, negative = cytotoxicity | Potency
CCOc1ccc(S(=O)(=O)O)c2cccnc12 | 24.8% (inactive) | –
O=C1C2CC3CC1CC(O)(C3)C2 | 16.7% (inactive) | –
CC(=O)[C@]1(O)Cc2c(O)c3c(c(O)c2[C@@H](O[C@H]2C[C@H](N)[C@H](O)[C@H](C)O2)C1)C(=O)c1ccccc1C3=O | – | 15 µM (active)
CC[N+](CC)(CC)CCC(O)(c1ccccc1)C1CCCCC1 (stereo not given) | 8.08% [at 39.1 µM] (inactive) | –
CO/N=C(\C(=O)N[C@@H]1C(=O)N2C(C(=O)[O-])=C(C[n+]3cccc4c3CCC4)CS[C@H]12)c1csc(N)n1 | -10.4% (inactive) | –
N#Cc1c(N(CC(=O)O)CC(=O)O)sc(C(=O)O)c1CC(=O)O | 14.7% (inactive) | –
CO/N=C(\C(=O)N[C@@H]1C(=O)N2C(C(=O)O)=C(C[N+]3(C)CCCC3)CS[C@H]12)c1csc(N)n1 | 19.5% (inactive) | –
CN(C)CCc1c[nH]c2ccc(Cn3cncn3)cc12 | 23% (inactive) | –
NCCO/C=C/[C@H](N)C(=O)O | -11.8% (inactive) | –
O=P(O)(O)OP(=O)(O)OP(=O)(O)O | 25.6% (inactive) | –
O=C(O)[C@@H]1C[C@H](CP(=O)(O)O)CCN1 | 18.3% (inactive) | –
CC(C)OC(=O)Nc1ccc2nc(-c3cscn3)[nH]c2c1 | -17.7% (inactive) | –
Oc1ccc(Cl)cc1C1CCCC1 | 9.76% (inactive) | –
CC(C)(C)C(=O)OCC(=O)[C@H]1CC[C@H]2[C@@H]3CCC4=CC(=O)CC[C@]4(C)[C@H]3CC[C@]12C | -13.2% (inactive) | –
O=C(O)Cc1nn(Cc2ccc(Br)cc2F)c(=O)c2ccccc12 | 20.4% (inactive) | –
O=C1CC[C@@H](C(=O)N[C@H]2C[C@@H]2c2ccccc2)N1 | 9.31% (inactive) | –
N#Cc1nc(Cl)c(Cl)c(Cl)c1Cl | – | 4.86 µM (active)
CC[C@@H](C)CCCCC(=O)N[C@@H](CCNCS(=O)(=O)O)C(=O)N[C@H](C(=O)N[C@@H](CCNCS(=O)(=O)O)C(=O)N[C@H]1CCNC(=O)[C@H]([C@@H](C)O)NC(=O)[C@H](CCNCS(=O)(=O)O)NC(=O)[C@H](CCNCS(=O)(=O)O)NC(=O)[C@H](CC(C)C)NC(=O)[C@@H](CC(C)C)NC(=O)[C@H](CCNCS(=O)(=O)O)NC1=O)[C@@H](C)O (X3-[Dab(CH2SO3H)]T[Dab(CH2SO3H)][Dab][Dab(CH2SO3H)][dL]L[Dab(CH2SO3H)][Dab(CH2SO3H)]T; lactam 4-C) | -6.1% (inactive) | –
O=C(O)CCCC/C=C(\c1ccccc1)c1cccnc1 | 9.68% (inactive) | –
CCCCCCCCCCCCCCCC(=O)OC[C@H](COP(=O)([O-])OCC[N+](C)(C)C)OC(=O)CCCCCCCCCCCCCCC | 12.4% (inactive) | –

SMILES | activity, negative = cytotoxicity | Potency
CCOC(=O)Cc1ccc(-c2ccccc2)cc1 | 4.03% (inactive) | –
CO/N=C(\C(=O)N[C@@H]1C(=O)N2C(C(=O)O)=C(COC(C)=O)CS[C@H]12)c1csc(N)n1 (stereo in doubt) | 12.4% (inactive) | –
Clc1nc(C(Cl)(Cl)Cl)c(Cl)c(Cl)c1Cl | – | 48.6 µM (active)
C=C(Nc1ccc(OCC)cc1)Nc1ccc(OCC)cc1 | – | inactive
CCN1\C(=C/C=C/C=C/c2sc3ccccc3[n+]2CC)Sc2ccccc21 | – | 23.7 µM (active) and 26.6 µM (active)
COc1cc([C@@H]2c3cc4c(cc3[C@@H](O[C@@H]3O[C@@H]5CO[C@@H](C)O[C@H]5[C@H](O)[C@H]3O)[C@H]3COC(=O)[C@H]23)OCO4)cc(OC)c1O | – | inactive
C=CC(N)CCC(=O)O (stereo not given) | 28.4% (inactive) | –
Nc1cc(Cl)c(NC2=NCCN2)c(Cl)c1 | 14% (inactive) | –
NC(=O)c1cc[n+](CC2=C(C(=O)O)N3C(=O)[C@@H](NC(=O)C(c4ccccc4)S(=O)(=O)[O-])[C@H]3SC2)cc1 (stereo not given in full) | 22.7% [at 39.1 µM] (inactive) | –
C[N+]1(CCCCC[N+]2(C)CCCC2)CCCC1 | 12.7% (inactive) | –
CC(C)c1ccc2sc3ccccc3c(=O)c2c1 | 19.2% (inactive) | –
CCN(CC)C(=O)[C@]1(c2ccccc2)C[C@@H]1CN | 9.27% (inactive) | –
O=C1c2ccccc2CN2C(=O)c3ccccc3CN12 | 2.39% (inactive) | –
Cc1cc(CC(C)CC(C)(C)C)n(O)c(=O)c1 (stereo not given) (tested in a mixture with another compound) | -22.8% (inactive) | –
O=C(CCCCCCCCc1cccnc1)N1CCC(C=C(c2ccccc2)c2ccccc2)CC1 | – | 61.1 µM (active)
COc1ccc(/C=C/C(=O)Nc2ccccc2C(=O)O)cc1OC | -10.2% (inactive) | –
C(=C\c1ccncc1)/c1ccccc1 | – | inactive
CCCOC(=O)c1ccccc1O | 7.59% (inactive) | –
CC12CCC(C[N+](C)(CCC[N+](C)(C)C)C1)C2(C)C (stereo not given) | 14% (inactive) | –
C=CC1=C(C(=O)O)N2C(=O)[C@@H](NC(=O)/C(=N\O)c3csc(N)n3)[C@H]2SC1 (stereo in doubt) | – | inactive

Reference: PubChem BioAssay (Tox21)
